Most compounds without a hit are left out; they make up all but 1.4% or so of the library.
Vif-APOBEC3F blk – inhibitors of Vif-A3F interaction; HeLa A3F-eYFP + Vif (tagged APOBEC3F with the HIV-1 protein that degrades it), YFP fluorescence increase; 0.2% of 390,000 active; Potency, µM (titrated, usually from 46.1 µM), inactives show at the highest dose activity, negative = active; AID 602313; further: potency means the concentration at half of the fitted maximal effect; % of control where 0% means no effect; nearly all actives have a fitted effect of over 65% in size
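HeLa cells stably expressing A3F-eYFP plus Vif, plated and incubated overnight at 37 deg C, then exposed to compounds overnight at 37 deg C. Blocked degradation read as raised yellow fluorescence (Ex 488/Em 500-530).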
Vif-A3G inh – Vif-A3G binding inhibition; Q9HC16; HeLa A3G-eYFP + Vif (tagged APOBEC3G with the HIV-1 protein that degrades it), YFP fluorescence, overnight; Potency, µM (highest dose often 46.1 µM), inactives show at the highest dose activity, negative = active, actives largely listed as inhibitors; 0.076% of 410,000 active; further: potency means the concentration at half of the fitted maximal effect; on the % scale 0 is the no-effect control and ±100 the full control effect; nearly all actives have a fitted effect of over 60% in size
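HeLa cells stably expressing Vif and C-terminally eYFP-tagged A3G, seeded overnight at 37 deg C, then exposed to compound by pintool overnight at 37 deg C. Rise in yellow fluorescence (Ex 488/Em 500-530, Acumen) marks blocked Vif-driven A3G degradation.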
pAkt inh – blocks phosphorylation of Akt. Neuro2A IGF-stimulated pAkt S473 HTRF, 20 min; stronger effect = lower value. activity change, % for hits at 50 µM. 0.32% of 360,000 active. AID 651550; in the data active means activity change below about -80%; inconclusive means mostly about -51% to -80%; further: on the % scale 0 is the no-effect control and ±100 the full control effect
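Single-point screen (50 µM final compound) in Neuro2A cells stimulated 20 min with 6 nM IGF at 37 deg C. After lysis, Ser473-phosphorylated Akt read by HTRF (ex 330 nm, em 615/665 nm) as the 665/615 ratio.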
12-LOX inh – blocks human arachidonate 12S-lipoxygenase. P18054. purified 12hLO, xylenol orange hydroperoxide absorbance. Potency, µM (doses to about 108 µM), for the others: at the highest dose activity change, negative = inhibition, hits mostly inhibitors. 1.1% of 580,000 active; further: potency means the concentration at half of the fitted maximal effect; on the % scale 0 is the no-effect control and ±100 the full control effect
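Hydroperoxide product was detected by ferrous iron/xylenol orange as the 573 to 405 nm absorbance ratio. Arachidonic acid at 40 uM (final) was turned over for 30 min at room temperature by 150 nM human 12hLO, pH 7.0 Hepes buffer, after 15 min compound preincubation.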
PTAP TSG101 blk – blocks PTAP/TSG101 interaction to inhibit HIV-1 budding; 340,000 tested, under 10 active; AID 493005; Fluorescence polarization, FITC-PTAP peptide / Tsg101 binding; Q99816; Potency, µM (highest dose often 115 µM), for inactives: at the top dose activity change, negative = inhibition, usual class: inhibitors; active means well fitted inhibition curve with a large enough effect in the main read-out, with a control signal flat, not every such curve was filed as active; inconclusive means small, poorly fitted or top-dose-only effect, or effect the other way, or a change in a side signal; inactive means no such curve, though single readings can be large or run the other way; further: potency means the concentration at half of the fitted maximal effect; % of control where 0% means no effect
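Tsg101 binding domain (10 uM final) was mixed with compound and a FITC-labeled PTAP peptide (50 nM final) in HEPES pH 7.5 buffer with NaCl, Tween 20, EDTA and TCEP; fluorescence polarization was read after 20 min at r.t.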
ASM inhibitor – blocks human secretory acid sphingomyelinase | P17405 | placental ASM, HMU-PC fluorogenic substrate, 60 min | Potency, µM (doses to about 57.5 µM), for the others: top-dose activity change, negative = inhibition, most hits filed as inhibitors | 0.006% of 340,000 active; further: potency means the concentration at half of the fitted maximal effect
Target sequence (P17405 47-631 limits assumed): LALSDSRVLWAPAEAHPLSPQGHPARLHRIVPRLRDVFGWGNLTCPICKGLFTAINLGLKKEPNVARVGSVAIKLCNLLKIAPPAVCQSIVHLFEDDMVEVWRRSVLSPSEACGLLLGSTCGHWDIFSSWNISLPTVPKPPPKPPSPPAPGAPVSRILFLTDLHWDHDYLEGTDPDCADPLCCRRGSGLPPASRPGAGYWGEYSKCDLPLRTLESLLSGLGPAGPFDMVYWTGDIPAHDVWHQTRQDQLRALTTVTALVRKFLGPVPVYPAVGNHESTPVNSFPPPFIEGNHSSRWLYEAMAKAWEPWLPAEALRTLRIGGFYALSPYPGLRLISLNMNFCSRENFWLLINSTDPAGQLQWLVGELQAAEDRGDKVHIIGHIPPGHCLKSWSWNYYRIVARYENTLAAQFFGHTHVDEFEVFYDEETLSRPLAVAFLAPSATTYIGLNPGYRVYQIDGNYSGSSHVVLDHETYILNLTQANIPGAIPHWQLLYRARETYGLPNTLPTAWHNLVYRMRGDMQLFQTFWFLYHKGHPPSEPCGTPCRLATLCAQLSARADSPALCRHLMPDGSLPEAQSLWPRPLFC
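HMU-PC0 cleavage (9 uM final) by human placental ASM, 60 min at 37 °C following 10 min compound exposure at RT; stopped at pH 10, fluorescence Ex 386/Em 447 nm.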
Numbers without * were called inactive; i = inactive; ? = inconclusive; · = not tested or not shown; ! = not confirmed by another sample; [ ] = remark or other dose. Unless noted, the call rests on the fitted dose curve; in most records, active means well fitted curve in the direction sought with a large enough effect; inconclusive means small, poorly fitted or top-dose-only effect, or another doubt; inactive means no such curve, though single readings can be large; an effect the other way counts as inactive or inconclusive.

SMILES | Vif-APOBEC3F blk | Vif-A3G inh | pAkt inh | 12-LOX inh | PTAP TSG101 blk | ASM inhibitor
Cc1ccccc1Cc1sc(N)nc1C | · | · | · | 14.1µM* | · | ·
O=C(Nc1cccc(C(F)(F)F)c1)c1cc2c(=O)c3ccccc3oc2nc1C(F)(F)F | 3.4% | -0.5% | i | ? | -0.7% | -25.9%
O=C1NCc2ccccc2CC12CCN(Cc1ccc(-c3ccccc3)cc1)C2 (stereo not drawn) | · | · | · | 39.8µM* | · | ·
CC(c1nnc(-c2cccs2)o1)N(C)Cc1ccccc1F (stereo not drawn) | · | · | · | -4.7% | · | ·
CCOC(=O)c1c(C)nc2ccccc2c1C | -17.6% | 0.3% | i | ? | -2.6% | 0.5%
O=C(CSc1ccc(-c2ccco2)nn1)c1ccc(F)cc1 | 3.3% | -2.5% | i | 28.2µM* | -4.4% | -3.5%
N#Cc1c(-c2ccco2)cc(-c2ccc(F)cc2)nc1N | -3.6% | -30.2% | i | 5.62µM* | 2.6% | i
Cc1nc(N2CCN(CCO)CC2)c(C#N)c2c1CCCC2 | · | · | · | -2.2% | · | ·
O=C(NC1CCCCC1)C(c1ccccc1F)n1c(=O)c(-c2ccco2)nc2ccccc21 (stereo not drawn) | · | · | i | ? | · | ·
N#Cc1c(C(F)(F)F)cc(-c2cccs2)nc1SCC(=O)Nc1ccc(Cl)cc1 | ? | 10µM* | · | -13.0% | · | ·
Cc1ccc(-c2csc(/C=C/c3ccc(C#N)cc3)n2)cc1 | · | · | · | -1.8% | · | ·
CCC(C)c1ccc(NC(=S)NCCn2cc(Br)cn2)cc1 (stereo not drawn) | -17.0% | 5.4% | i | ? | -1.8% | -0.7%
Cc1ccc(-c2cc(-c3nnc(SCC(=O)N(C)CCC#N)n3N)c3ccccc3n2)cc1 | -6.3% | -8.4% | -114.9%* | -0.2% | -0.2% | -1.1%
COCCCOc1ccnc(CS(=O)c2nc3ccccc3[nH]2)c1C (stereo not drawn) | -4.3% | 2.1% | i | 44.7µM*! | 0.7% | -1.9%
COc1ccc(F)cc1C(=O)/C=C/c1ccc(C(=O)O)cc1 | · | · | · | -0.7% | · | ·
O=C(Nc1ncc2c(n1)CC(c1cccs1)CC2=O)c1ccc(F)cc1 (stereo not drawn) | · | · | · | 0.5% | · | ·
O=C(NC(=S)Nc1ccc(CN2CCCCC2)cc1)c1cccc(OCc2ccccc2)c1 | 4.8% | 0.2% | i | 31.6µM* | -0.4% | -18.8%
CCOC1=C/C(=C/c2c(N)n3nc(-c4ccccc4)sc3nc2=O)C=CC1=O | 8.91µM* | -16.1% | i | ? | 7.4% | -2.7%
N=C1/C(=C\c2ccc(-c3cccc(Cl)c3)o2)C(=O)N=C2SC=C(c3ccccc3)N12 | -1.3% | -9.6% | i | 35.5µM* | 4.8% | 8.9%
CN(C)C(=O)C1CCC(C)(C(=O)O)C1(C)CI (stereo not drawn) | · | · | · | 39.8µM* | · | ·
CC(C#N)Sc1nnc(-c2c[nH]c3ccccc23)n1C1CC1 (stereo not drawn) | · | · | · | -14.2% | · | ·
CSc1cccc(NC(=O)N(C)CCc2noc(-c3ccc(C(=O)N4CCCCC4)cc3)n2)c1 | · | · | · | -0.5% | · | ·
Cc1cc(NC(=O)c2ccccc2Cl)no1 | -9.6% | 0.1% | -103.7%* | 434.9% | -1.2% | 2.7%
CN(C)S(=O)(=O)c1ccc(CN)s1 | · | · | · | 0.1% | · | ·
Cc1ccccc1Cc1cnc(N)s1 | · | · | · | 43.0% | · | ·
O=C(Nc1ccccc1)c1cc2c(=O)c3ccccc3oc2nc1C(F)(F)F | 11.1% | 0.2% | -94.2%* | 0.2% | -4.4% | 1.1%
O=C(Nc1cccc(S(=O)(=O)N2CCCCCC2)c1)c1n[nH]c(=O)c2ccccc12 | · | · | · | -21.7% | · | ·
CN(C)c1ccc(/C=C/c2ccc3ccccc3n2)cc1 | ? | -19.3% | i | · | -4.8% | 204.9%
COC(=O)c1ccc(C(=O)NC2CCSc3ccccc32)cc1 (stereo not drawn) | -3.5% | -5.4% | i | 0.0% | 0.9% | -0.6%

Assay outcomes from PubChem BioAssay.
